From PubChem BioAssay AID1347072 (National Center for Advancing Translational Sciences (NCATS), 2019)
Hit rate of the full screen: of about 44,000 compounds, fewer than 10 were called active. Not shown: some 2% with an inconclusive outcome. Calls come from the whole dose curve; as a rule, active = well fitted curve in the direction sought with a large enough effect; inconclusive = small, poorly fitted or top-dose-only effect, or another doubt; inactive = no such curve, though single readings can be large or run the other way. Not all results are given here.

Target: Galactokinase (Homo sapiens) (UniProt P51570)
Sequence (P51570 whole entry, looked up): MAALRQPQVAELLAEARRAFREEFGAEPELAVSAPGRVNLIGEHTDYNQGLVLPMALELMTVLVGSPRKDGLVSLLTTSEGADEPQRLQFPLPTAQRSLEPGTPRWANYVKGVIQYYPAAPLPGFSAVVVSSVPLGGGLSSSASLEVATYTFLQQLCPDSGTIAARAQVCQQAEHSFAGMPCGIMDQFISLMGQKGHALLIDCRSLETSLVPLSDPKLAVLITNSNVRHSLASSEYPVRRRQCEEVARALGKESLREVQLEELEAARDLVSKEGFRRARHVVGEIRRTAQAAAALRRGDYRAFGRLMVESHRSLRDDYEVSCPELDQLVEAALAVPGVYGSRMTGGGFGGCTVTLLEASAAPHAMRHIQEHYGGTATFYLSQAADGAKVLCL
Assay: qHTS Assay for Inhibitors of Human Galactokinase (GALK): NCGC Sytravon Library Screen
Conditions: recombinant GALK, Kinase-Glo ATP luminescence, 1 h; series mostly up to 57.5 µM
From the text: Inherited deficiency of galactose-1-phosphate uridyltransferase (GALT) can result in a potentially lethal disorder called Classic Galactosemia (OMIM 230400). Several lines of evidence indicate that an elevated level of galactose-1-phosphate (gal-1-p), the product of galactokinase (GALK), is a major, if not sole, pathogenic mechanism in patients with classic galactosemia. Therefore, finding inhibitors of GALK is a potential novel therapy for this inherent metabolic disease and is the long term goal of this project. This screen is run against the NCGC Sytravon compound library collection. GALK (provided by Kent Lai) was assayed using ATP and D-(+)-Galactose (Sigma-Aldrich cat# G0750) as substrates. Promega Kinase-Glo Plus technology was used to detect kinase activity. Reactions with and without GALK were used as negative and positive controls together with Protein Tyrosine Phosphatase CD45 inhibitor (EMD Bioscience cat# 540215) which is shown to inhibit GALK activity. Decrease in activity corresponds to inhibition of the enzyme is the desired outcome for this assay. NIH Molecular Libraries Probe Production Network [MLPCN] NIH Chemical Genomics Center [NCGC] Grant: R03 MH085689-01 PI Name: Kent Lai Ph.D., University of Utah
NCGC Assay Protocol Summary: Three uL/well of ATP-buffer solution (35 uM ATP, 20mM HEPES pH8.0, 5 mM MgCl2, 60 mM NaCl, 1 mM DTT, 0.01% BSA final concentration) was dispensed into 1536-well, assay plates (Greiner, solid white medium-binding plates) with Aurora Discovery BioRAPTR Flying Reagent Dispenser (FRD; Beckton-Dickenson). Compound solution (23 nL) was transferred to the assay plate using the Kalypsys 1536-pin tool. One uL/well GALK-galactose solution (5 nM GALK, 100 uM galactose, 20 mM HEPES pH8.0, 5 mM MgCl2, 60 mM NaCl, 1 mM DTT, 0.01% BSA final concentration) was then added using the FRD yielding a total kinase reaction volume of 4 uL/ well. After 1 hour of room temperature incubation, 4 uL Kinase-Glo Plus reagent was added for a final assay volume of 8 uL/ well. Luminescence was detected with the ViewLux plate reader (Perkin Elmer, Waltham, MA) after 10 min incubation using a 1 sec exposure time and 2x binning.

outcome, inactive:
CCc1nc(-c2cc(S(=O)(=O)N3CCN(c4ccc(OC)cc4)CC3)ccc2OC)no1
Cc1ccc(NC(=O)Cn2c(=O)n(-c3ccccc3)c(=O)c3c4c(sc32)CCCC4)cc1
COc1cccc(CNC(=O)CN2C(=O)CCc3cc(S(=O)(=O)N4CCOCC4)ccc32)c1
C#CCOc1ccc(C2CC(=O)Nc3c2c(C)nn3-c2nc(C)cc(C)n2)cc1 (stereo unspecified)
Cc1cccc(NC(c2cccc(F)c2)c2ccc3ccc(C)nc3c2O)n1 (stereo unspecified)
O=C(CCS(=O)(=O)c1cc(Br)cc2c1N(C(=O)C1CC1)CC2)Nc1ccc(Br)cc1F
CCOC(=O)c1ccc(N2C(=O)c3n[nH]c(-c4ccco4)c3C2c2ccc(O)cc2)cc1 (stereo unspecified)
O=C(CC1Oc2ccc(Cl)cc2NC1=O)NCc1ccccc1 (stereo unspecified)
COc1ccc(-n2c(C)nc3c(cnn3-c3ccc(F)cc3)c2=O)cc1
COc1ccc(CCN2C(=O)N(c3cccc(OC)c3)C(=O)C2CC(=O)Nc2ccccc2)cc1 (stereo unspecified)
COc1ccc(CCNC(=O)CCc2c(C)nc3c(c(C)nn3-c3ccc(C)c(C)c3)c2C)c(OC)c1OC
O=C1CCCc2cc(S(=O)(=O)N3CCCC(C(=O)NCc4ccccc4)C3)ccc2N1 (stereo unspecified)
COc1ccccc1NC(=O)CSc1oc(-c2ccco2)nc1S(=O)(=O)c1ccc(Br)cc1
O=C(CSc1cn(CC(=O)N2CCOCC2)c2ccccc12)Nc1ccccc1
CCCNc1ncnc2c1c(-c1ccccc1)cn2-c1ccc(OCC)cc1
COc1cccc(CNC(=O)c2ccc3c(c2)sc2nc(-c4cccc(OC)c4)cn23)c1
COc1ccc(NC(=O)N2CCCn3nc(C)cc32)cc1OC
CC(C)c1ccc(NC(=O)Cn2c3ncccc3c(=O)n2-c2ccccc2)cc1
Cc1cn(C)c(CC(=O)NCc2ccc(Cl)cc2)c1C(=O)O
O=C(NCc1ccccc1)C1CCN(S(=O)(=O)c2ccc3[nH]c(=O)ccc3c2)CC1
Cc1cc(C)c(NC(=O)CCc2c(C)nc3c(c(C)nn3C(C)(C)C)c2C)c(C)c1
CCOC(=O)c1ccc(NC(=O)CSc2nc3c([nH]c4ccccc43)c(=O)n2C)cc1
COc1cccc(NC(=O)c2csnn2)c1
CCc1nc2c(cnn2-c2ccc(C)cc2)c(=O)n1-c1ccc(C)cc1
CCC1(C)CC(=O)c2c(ccc3oc(C(=O)Nc4ccc(C(C)=O)cc4)c(C)c23)O1 (stereo unspecified)
COc1ccc2oc(-c3ccc(C)c(NC(=O)c4sc5ccccc5c4Cl)c3)nc2c1
CCOC(=O)Cn1c(=O)n(-c2ccccc2OC)c2nc(-c3cccc(F)c3)nc(C(N)=O)c21
Cc1ccc(NC(=O)c2cn3c4c(ccc(Cl)c4c2=O)OC(C)C3)cc1C (stereo unspecified)
CCCCS(=O)(=O)c1oc(-c2cccs2)nc1S(=O)(=O)c1ccccc1
O=C(CSc1ncc(CO)n1Cc1ccc(F)cc1)NCc1ccco1
CNc1ccc(-c2nc(-c3ccccc3C)no2)cc1[N+](=O)[O-]
CCc1ccccc1NC(=O)Cn1c(=O)n(-c2cccc(C)c2)c(=O)c2c1c1cc(OC)ccc1n2C
CCOC(=O)c1c(S(=O)(=O)N2CCCC(C(=O)NCc3cccc(C)c3)C2)c(C)n(C)c1C (stereo unspecified)
CCOc1ccccc1NC(=O)c1ccc2c(c1)CCN2S(=O)(=O)c1ccc(C)cc1
CCOc1ccc(CNC(=O)C2CCN(c3nnc(-n4cccc4CNc4ccc(C)cc4)s3)CC2)cc1OC
CCN1C(=O)c2ccccc2Sc2ccc(NC(=O)Cc3ccc(OC)cc3)cc21
Cc1ccc(C)c(S(=O)(=O)c2nnn3c2nc(N2CCOCC2)c2sccc23)c1
Cc1ccc(NC(=O)C2CCN(S(=O)(=O)c3cc(-c4noc(C)n4)ccc3C)CC2)c(C)c1
CCCC(=O)Nc1ccc2oc(-c3ccc(O)c(Br)c3)nc2c1
O=S(=O)(c1ccc(C2CCCCC2)cc1)N1CCN(c2ccc(Cl)c(Cl)c2)CC1
COc1ccc(-c2nn(CC(=O)NC3CCCC3)c3c2cnc2ccc(F)cc23)cc1
Cc1ccc2oc(=O)c3cnn(CC(=O)NCc4ccccc4Cl)c3c2c1
Cc1ccc(CN(C(=O)COc2ccc(Cl)cc2C)C2CCS(=O)(=O)C2)o1 (stereo unspecified)
CCN(CCCNC(=O)c1cc(Nc2ccc(OC)cc2)nc2ccccc12)c1cccc(C)c1
Cc1c(C)n(Cc2ccc(Cl)cc2)c2ccc(C(=O)N3CCN(c4ccccc4F)CC3)cc12
Cc1ccc(OCCSc2nc3ccc(NC(=O)COc4ccc(C)cc4)cc3s2)cc1
CCSc1nnc(NC(=O)c2cc(=O)c3cc(C)c(C)cc3o2)s1
O=C(CS(=O)(=O)c1cccc2nsnc12)N1CCN(c2cccc(Cl)c2)CC1
Cc1nc2ccn(Cc3cccnc3)c(=O)c2cc1C(=O)N1CCN(c2ccccc2F)CC1
O=C(CSc1nc2nccnc2c(=O)n1CCc1c[nH]c2ccccc12)Nc1ccccc1F
CCn1cc(C(=O)OCC(=O)Nc2cc(C)cc(C)c2)c(=O)c2ccc(C)nc21
CCN1CCN(Cc2c(O)ccc3oc(C)c(C(=O)Nc4ccc(C)cc4C)c23)CC1
CC1CCCN(c2csc3ccc(F)cc3c2=O)C1 (stereo unspecified)
Cc1ccccc1CNC(=O)c1cccc(NC(=O)c2nsc3ccccc23)c1
CN(Cc1ccco1)S(=O)(=O)c1nnc(NC(=O)c2ccccc2)s1
Cc1ccc(F)cc1S(=O)(=O)N1CCC(c2nc3ccccc3s2)CC1
CCn1c2ccccc2c2cc(CN3CCN(Cc4cccc(Cl)c4)CC3)ccc21
CN(Cc1ccccc1)S(=O)(=O)c1ccc(F)c(C(=O)Nc2cccc(Cl)c2Cl)c1
O=C(Nc1cccc2cccnc12)c1cccc2c(Br)cccc12
CCOc1ccc(NC(=O)c2cc3c(=O)n(Cc4cccs4)ccc3nc2C)cc1
CCOc1ccccc1NC(=O)CN1CCCN(Cc2cccc(Cl)c2)S1(=O)=O
